Measured values published in PubChem BioAssay (Tox21).
Inconclusive results are not listed. Activity calls are given as the source filed them. Unless noted, calls follow the shape of the full dose curve.

Columns and labels:
[1] = Nuclear factor erythroid 2-related factor 2/antioxidant responsive element (Nrf2/ARE) small molecule agonists: qHTS cell viability counter screen in human keratinocytes (AID 1919968; active = well fitted curve in the direction sought with a large enough effect in the repeat runs; an effect the other way counts as inactive or inconclusive; also: nearly all actives have a fitted effect of over 55% in size)
Procedure, shortened: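 After a 5 h attachment period, ARE-reporter keratinocytes were dosed with compounds in DMSO and then cultured 23 h at 37 C. Cell viability came from CellTiter-Fluor signal read after a further 1 h.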

[2] = Nuclear factor erythroid 2-related factor 2/antioxidant responsive element (Nrf2/ARE) small molecule agonists: luciferase reporter gene qHTS assay in human keratinocytes (AID 1919969); also: nearly all actives have a fitted effect of over 35% in size
[3] = target: Gonadotropin-releasing hormone receptor (Homo sapiens) (UniProt P30968); test: Human gonadotropin-releasing hormone receptor (GnRHR) small molecule agonists, calcium flux assay in GnRHR-HEK293 cells (AID 1920063); also: nearly all actives have a fitted effect of over 35% in size
Sequence of Gonadotropin-releasing hormone receptor (Homo sapiens) (P30968 whole entry, looked up): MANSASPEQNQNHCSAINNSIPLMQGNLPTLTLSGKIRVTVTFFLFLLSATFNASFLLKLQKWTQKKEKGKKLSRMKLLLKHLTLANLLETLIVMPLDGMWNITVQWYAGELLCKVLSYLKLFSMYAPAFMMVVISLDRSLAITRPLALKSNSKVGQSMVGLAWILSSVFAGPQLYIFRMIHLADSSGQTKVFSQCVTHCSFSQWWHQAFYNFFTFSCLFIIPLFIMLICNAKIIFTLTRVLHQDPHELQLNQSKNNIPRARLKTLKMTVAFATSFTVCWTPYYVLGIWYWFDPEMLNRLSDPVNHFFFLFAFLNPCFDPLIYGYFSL
Procedure, shortened: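 We seeded human GnRHR-expressing HEK293 cells for 18 hours, loaded them with calcium dye for an hour at 37 C, added test compounds, and recorded fluorescence intensity kinetically for three minutes.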

[4] = target: KiSS-1 receptor (Homo sapiens) (UniProt Q969F8); test: Human kisspeptin (KISS1R) small molecule agonists, calcium flux assay in KISS1R-HEK293 cells (AID 1920064; active = well fitted curve in the direction sought with a large enough effect in the repeat runs; an effect the other way counts as inactive or inconclusive)
Sequence of KiSS-1 receptor (Homo sapiens) (Q969F8 whole entry, looked up): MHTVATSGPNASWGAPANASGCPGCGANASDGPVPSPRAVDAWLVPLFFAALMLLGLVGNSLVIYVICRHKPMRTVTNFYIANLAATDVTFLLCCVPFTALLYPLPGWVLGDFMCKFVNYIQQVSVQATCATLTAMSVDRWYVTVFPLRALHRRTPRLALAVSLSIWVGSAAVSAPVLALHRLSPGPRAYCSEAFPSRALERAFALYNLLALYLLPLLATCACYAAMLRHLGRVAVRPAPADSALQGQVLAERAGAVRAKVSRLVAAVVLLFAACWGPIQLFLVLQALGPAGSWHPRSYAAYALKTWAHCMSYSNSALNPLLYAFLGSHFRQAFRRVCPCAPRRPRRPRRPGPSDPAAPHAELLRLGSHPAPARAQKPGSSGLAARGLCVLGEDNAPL
Procedure, shortened: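 Kinetic calcium assay, 1 s sampling over 3 min at Ex/Em 480/540, in HEK293 cells engineered with human KISS1R; compounds delivered in DMSO after 1 h dye loading.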

[5] = G protein-coupled receptor (GPCR) small molecule agonists, calcium flux assay: HEK293 wild type cell line counter screen (AID 1920065)
Procedure, shortened: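 Calcium-sensitive dye, loaded 1 h at 37 C into cells cultured 18 h, reports compound-evoked calcium release as fluorescence (Ex/Em 480/540), measured over 3 min. Agonist mode; 15-point titrations, triplicate.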

[6] = p53 small molecule agonists, cell-based qHTS assay with human liver microsomes (AID 1963577);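 also: p53 response element beta-lactamase reporter cells with liver microsomes plus NADPH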
Procedure, shortened: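 HLM-supplemented p53RE-bla reporter assay: 16 h compound exposure at 37 C, microsomes and NADPH each 0.5 mg/mL final, read by fluorescence intensity.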

[7] = p53 small molecule agonists, cell-based qHTS assay with rat liver microsomes (AID 1963578)
Procedure, shortened: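 Quantitative HTS of the Tox21 10K library: p53RE-bla cells, rat liver microsomes plus NADPH at 0.5 mg/mL final each, 16 h at 37 C, beta-lactamase fluorescence detection.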

[8] = p53 small molecule agonists, cell-based qHTS assay with human liver microsomes: qHTS cell viability counter screen (AID 1963579); also: nearly all actives have a fitted effect of over 45% in size
Procedure, shortened: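 Viability of p53RE-bla cells is measured as CellTiter-Glo luminescence following a 16 h, 37 C incubation with compound, liver microsomes from human donors and NADPH.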

[9] = p53 small molecule agonists, cell-based qHTS assay with rat liver microsomes: qHTS cell viability counter screen (AID 1963580); also: nearly all actives have a fitted effect of over 45% in size
Procedure, shortened: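 HCT-116 p53RE-bla, 4,000 cells/well, 5 h pre-incubation; cpd + rat liver microsomes 0.5 mg/mL + NADPH 0.5 mg/mL (final); 16 h, 37 C; CellTiter-Glo, 30 min RT; luminescence.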

[10] = p53 small molecule agonists, cell-based qHTS assay: qHTS cell viability counter screen (AID 1963581); also: nearly all actives have a fitted effect of over 45% in size
Procedure, shortened: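 Following 5 h attachment, HCT-116 p53RE-bla cells took up compound for 16 h at 37 C; the reporter was read with B/G FRET substrate (2 h RT), and viability then via CellTiter-Glo ATP luminescence.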

[11] = p53 small molecule agonists, cell-based qHTS assay (AID 1963582; active = well fitted activation curve with a large enough effect in the signal ratio in the repeat runs, not every such curve was filed as active; the % refers to the signal ratio)
Procedure, shortened: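 In this cell-based concentration-response screen, a p53 response element drives beta-lactamase; cells received DMSO-borne compounds after 5 h culture and were incubated a further 16 h before FRET substrate development.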

[12] = target: 5-hydroxytryptamine receptor 2A (Homo sapiens) (UniProt P28223); test: 5-hydroxytryptamine receptor 2A (HTR2A) small molecule antagonists, cell-based qHTS assay (AID 1963586); also: nearly all actives have a fitted effect of over 45% in size
Sequence of 5-hydroxytryptamine receptor 2A (Homo sapiens) (P28223 whole entry, looked up): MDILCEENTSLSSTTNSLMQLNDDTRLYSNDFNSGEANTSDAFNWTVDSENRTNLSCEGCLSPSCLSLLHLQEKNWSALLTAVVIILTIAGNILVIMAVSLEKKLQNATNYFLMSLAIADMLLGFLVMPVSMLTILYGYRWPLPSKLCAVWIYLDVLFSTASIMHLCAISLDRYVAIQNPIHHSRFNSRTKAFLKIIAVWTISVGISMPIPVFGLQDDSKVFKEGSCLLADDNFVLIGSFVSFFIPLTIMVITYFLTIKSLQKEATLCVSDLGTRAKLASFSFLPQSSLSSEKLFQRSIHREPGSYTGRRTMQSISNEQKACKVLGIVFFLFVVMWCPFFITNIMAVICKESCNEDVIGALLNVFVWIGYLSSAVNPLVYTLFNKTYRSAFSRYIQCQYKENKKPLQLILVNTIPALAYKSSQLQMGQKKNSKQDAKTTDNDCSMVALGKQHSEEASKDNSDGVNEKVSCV
Procedure, shortened: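 Antagonist-mode intracellular calcium assay: DOI (4 nM) added after 5 min compound pre-incubation at room temperature to dye-loaded HTR2A-CHO cells. Fluorescence followed for 3 min, sampled every second.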

[13] = target: 5-hydroxytryptamine receptor 2A (Homo sapiens) (UniProt P28223); test: 5-hydroxytryptamine receptor 2A (HTR2A) small molecule agonists, cell-based qHTS assay (AID 1963587); also: nearly all actives have a fitted effect of over 30% in size
Procedure, shortened: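 Kinetic calcium-flux fluorescence (2 min, 1 sec intervals) after compound addition in agonist mode. HTR2A-CHO cells were cultured 18 h, then dye-loaded 1 h at 37 C.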

[14] = target: Muscarinic acetylcholine receptor M1 (Homo sapiens) (UniProt P11229); test: Cholinergic receptor muscarinic 1 (CHRM1) small molecule antagonists, cell-based qHTS assay (AID 1963588); also: nearly all actives have a fitted effect of over 40% in size
Sequence of Muscarinic acetylcholine receptor M1 (Homo sapiens) (P11229 whole entry, looked up): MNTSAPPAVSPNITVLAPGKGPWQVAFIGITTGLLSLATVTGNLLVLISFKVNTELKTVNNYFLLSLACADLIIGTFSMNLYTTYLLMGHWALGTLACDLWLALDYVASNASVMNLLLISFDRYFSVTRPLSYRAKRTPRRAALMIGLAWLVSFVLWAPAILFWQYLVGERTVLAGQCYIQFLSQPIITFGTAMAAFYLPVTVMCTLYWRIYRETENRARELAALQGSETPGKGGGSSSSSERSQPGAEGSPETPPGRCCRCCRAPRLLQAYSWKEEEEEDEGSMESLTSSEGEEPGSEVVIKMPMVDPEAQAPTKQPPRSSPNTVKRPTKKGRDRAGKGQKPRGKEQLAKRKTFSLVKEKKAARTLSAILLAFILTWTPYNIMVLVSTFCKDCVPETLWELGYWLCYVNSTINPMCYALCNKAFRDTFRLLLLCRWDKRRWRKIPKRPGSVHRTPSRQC
Procedure, shortened: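 CHRM1-CHO calcium-flux assay, antagonist mode. Cells were seeded 18 h, dye-loaded 1 h at 37 C and given compound for 5 min at RT, then acetylcholine was added at 50nM. FDSS fluorescence was read 3 min; 15 concentrations, three runs.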

[15] = target: Muscarinic acetylcholine receptor M1 (Homo sapiens) (UniProt P11229); test: Cholinergic receptor muscarinic 1 (CHRM1) small molecule agonists, cell-based qHTS assay (AID 1963589); also: nearly all actives have a fitted effect of over 35% in size
Procedure, shortened: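 Measures agonist-induced intracellular calcium rise. Stable human CHRM1 CHO line, 1 h dye load at 37 C, compounds from DMSO, kinetic fluorescence read.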

[16] = cAMP Responsive Elements (CRE) small molecule antagonists, cell-based qHTS assay (AID 1963591; active = well fitted inhibition curve with a large enough effect in the signal ratio in the repeat runs, not every such curve was filed as active; the % refers to the signal ratio)
Procedure, shortened: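 HEK293T cells carrying a CRE-driven beta-lactamase reporter receive compound and NKH477 (0.25 uM final) for 3 h. Fluorescence from LiveBLAzer B/G FRET substrate is read after 2 h at room temperature.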

[17] = target: Beta-2 adrenergic receptor (Homo sapiens) (UniProt P07550); test: Adrenergic beta2 receptor (ADRB2) small molecule antagonists, cell-based qHTS assay (AID 1963592); also: series mostly up to about 92 µM; nearly all actives have a fitted effect of over 50% in size
Sequence of Beta-2 adrenergic receptor (Homo sapiens) (P07550 whole entry, looked up): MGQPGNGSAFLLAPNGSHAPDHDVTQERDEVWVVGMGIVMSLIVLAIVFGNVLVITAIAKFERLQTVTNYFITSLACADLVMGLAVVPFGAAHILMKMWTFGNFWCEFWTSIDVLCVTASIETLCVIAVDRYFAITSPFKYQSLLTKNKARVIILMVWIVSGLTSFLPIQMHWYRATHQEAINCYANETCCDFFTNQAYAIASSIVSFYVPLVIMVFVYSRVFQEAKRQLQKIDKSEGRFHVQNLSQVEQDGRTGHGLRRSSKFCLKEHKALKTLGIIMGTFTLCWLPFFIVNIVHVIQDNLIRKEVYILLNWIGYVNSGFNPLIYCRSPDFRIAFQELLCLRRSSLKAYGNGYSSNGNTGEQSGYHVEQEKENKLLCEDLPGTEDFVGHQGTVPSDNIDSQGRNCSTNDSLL
Procedure, shortened: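 Cells (CHO, stable ADRB2 overexpression) incubated 18-20hr at 37C; compounds added from DMSO; agonist mix (1nM isoproterenol, 100uM IBMX, 25uM Ro-20-1724) added; 0.5hr RT; d2-cAMP and anti-cAMP-cryptate added; 1hr RT; 665/615 nm read.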

[18] = target: D(2) dopamine receptor (Homo sapiens) (UniProt P14416); test: Dopamine D2 receptor (DRD2) small molecule agonists, cell-based qHTS assay (AID 1963594); also: nearly all actives have a fitted effect of over 35% in size
Sequence of D(2) dopamine receptor (Homo sapiens) (P14416 whole entry, looked up): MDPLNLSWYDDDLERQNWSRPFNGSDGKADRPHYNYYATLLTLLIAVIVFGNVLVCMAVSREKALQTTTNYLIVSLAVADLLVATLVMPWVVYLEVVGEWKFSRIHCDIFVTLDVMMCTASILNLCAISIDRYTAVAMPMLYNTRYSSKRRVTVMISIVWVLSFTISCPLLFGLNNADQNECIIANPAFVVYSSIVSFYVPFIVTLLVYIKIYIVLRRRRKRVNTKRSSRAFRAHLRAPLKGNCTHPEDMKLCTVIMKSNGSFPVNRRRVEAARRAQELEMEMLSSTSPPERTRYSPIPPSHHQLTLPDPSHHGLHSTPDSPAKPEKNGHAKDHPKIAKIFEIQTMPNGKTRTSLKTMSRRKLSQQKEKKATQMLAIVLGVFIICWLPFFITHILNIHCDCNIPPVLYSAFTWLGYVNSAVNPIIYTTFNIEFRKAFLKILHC
Procedure, shortened: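 cAMP accumulation in DRD2-HEK293 cells measured by HTRF after 1 h detection; compounds added 10 min before NKH477 (200nM […]) forskolin-analogue stimulation, 30 min at room temperature, with Ro20-1724 present at 0.1 mM final.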

[19] = target: D(2) dopamine receptor (Homo sapiens) (UniProt P14416); test: Dopamine D2 receptor (DRD2) small molecule antagonists, cell-based qHTS assay (AID 1963595; active = well fitted inhibition curve with a large enough effect in the signal ratio in the repeat runs, with a control signal flat; the % refers to the signal ratio)
Procedure, shortened: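 Stable D2 receptor HEK293 line, 24 h after seeding. Compound preincubated 10 min, then quinpirole (12 nM) with forskolin analogue NKH477 (200 nM), 30 min, room temperature. Detection by time-resolved FRET of cAMP.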

[20] = cAMP Responsive Elements (CRE) small molecule agonists, cell-based qHTS assay (AID 1963590)
Procedure, shortened: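 A CRE-responsive beta-lactamase reporter in HEK 293T cells was used. Treatment ran 3 h at 37 C; detection used LiveBLAzer B/G FRET substrate for 2 h at room temperature.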

Measured: Potency

COC(=O)Nc1ccc(Cl)c(Cl)c1
inactive: [1] | [2] | [3] | [4] | [5] | [6] | [7] | [8] | [9] | [10] | [11] | [12] | [13] | [14] | [15] | [16] | [17] | [18] | [19]

CC(=O)OCCOCCOCCOC(C)=O
inactive: [1] | [2] | [3] | [4] | [5] | [6] | [7] | [8] | [9] | [10] | [11] | [12] | [13] | [14] | [15] | [16] | [18]

CSc1nnc(C(C)(C)C)c(=O)[nH]1
inactive: [1] | [2] | [3] | [4] | [5] | [6] | [7] | [8] | [9] | [10] | [11] | [12] | [13] | [14] | [15] | [20] | [17] | [18] | [19]

COC(=O)c1ccccc1C
inactive: [1] | [2] | [3] | [4] | [5] | [6] | [7] | [8] | [9] | [10] | [11] | [12] | [13] | [14] | [15] | [16] | [17] | [18] | [19]

CC(=O)O[C@@H]1CC2C3CCc4cc(OC(=O)c5ccccc5)ccc4C3CCC2(C)[C@H]1OC(C)=O (stereo partly drawn)
inactive: [1] | [2] | [3] | [4] | [5] | [6] | [7] | [8] | [9] | [10] | [11] | [12] | [13] | [14] | [15] | [16] | [17] | [18] | [19]

CCN[C@H]1CN(CCCOC)S(=O)(=O)c2sc(S(N)(=O)=O)cc21
inactive: [1] | [2] | [3] | [4] | [5] | [6] | [7] | [8] | [9] | [10] | [11] | [12] | [13] | [14] | [20] | [16] | [19]

CC(CO)Oc1ccccc1 (stereo not drawn)
inactive: [1] | [2] | [3] | [4] | [5] | [6] | [7] | [8] | [9] | [10] | [11] | [12] | [13] | [14] | [20] | [16] | [17] | [18] | [19]

CCCCCCCOC(=O)c1ccccc1C(=O)OCCCCCCC
inactive: [1] | [2] | [3] | [4] | [5] | [6] | [7] | [8] | [9] | [10] | [11] | [12] | [13] | [15] | [20] | [16] | [17] | [18] | [19]
